High-throughput results: PubChem, National Center for Advancing Translational Sciences (NCATS)
In the library only some 21% were active in any assay of this set; here they are far more common.
Shiga inhibitor – inhibitors of Shiga toxin in Vero cells; 290,000 compounds, 9.2% hits; inhibition, % at 38.7 µM; Vero cells, Shiga toxin protein synthesis inhibition reporter; AID 2315; in the data active = inhibition mostly above about 28%, no sharp cut-off; inactive = mostly below about 43%; note: 0% is about no effect
FBPA Giardia inh – inhibitors of Giardia lamblia fructose-1,6-bisphosphate aldolase. A8B2U2. purified Giardia FBPA. Potency, µM (doses to about 59.6 µM), without a hit: top-dose activity, negative = inhibition, usual class: inhibitors. 290,000 compounds, 0.71% hits. AID 2451; note: potency is the fitted concentration of half-maximal effect; % is set by controls: 0 for no effect and ±100 for the full control effect; nearly all actives have a fitted effect of over 55% in size
Target sequence (A8B2U2 whole entry, looked up): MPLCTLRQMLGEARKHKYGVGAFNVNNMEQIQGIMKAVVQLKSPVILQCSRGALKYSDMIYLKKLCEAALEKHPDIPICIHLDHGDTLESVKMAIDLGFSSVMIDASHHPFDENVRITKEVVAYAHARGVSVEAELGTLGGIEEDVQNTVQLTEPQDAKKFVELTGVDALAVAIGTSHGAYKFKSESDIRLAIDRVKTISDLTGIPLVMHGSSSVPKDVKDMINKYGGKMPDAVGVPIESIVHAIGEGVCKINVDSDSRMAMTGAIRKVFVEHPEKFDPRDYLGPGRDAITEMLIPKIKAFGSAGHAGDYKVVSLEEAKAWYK
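Giardia FBPA (40 nM reagent) was preincubated 10 min at RT with compound (up to 57.5 uM final), then substrate plus GAPDH/TPI/NAD/arsenate coupling system with diaphorase/resazurin was added; resorufin fluorescence (525/598 nm) was read after 20 min.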
NS1 inh – inhibitors of influenza NS1 protein function; Potency, µM (series often up to 46.1 µM), inactives show at the top dose activity, positive = more growth; 270,000 compounds, 0.4% hits; calls by dose curve; note: potency is the fitted concentration of half-maximal effect; actives are rising curves; nearly all actives have a fitted effect of over 50% in size
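S. cerevisiae expressing influenza A NS1, grown in glucose, washed, then diluted 1:100 into pH 6.0 -URA galactose medium with 23 nl compound. Growth recovery read as OD600; NS1-free strain serves as control.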
Cycloheximide cs – affects cycloheximide protein synthesis inhibition readout, counter-screen. cell reporter, cycloheximide protein synthesis inhibition counterscreen. 300,000 compounds, 12% hits. max response, %; in the data active = max response mostly above about 13%, no sharp cut-off; inactive = mostly below about 14%; note: read at 38.3 µM for the half of the compounds with a filed dose; 0% is about no effect
Pf growth 96h – P. falciparum growth inhibition at 96 hours | Potency, µM (series often up to 28.7 µM), for the others: at the highest dose activity change, negative = inhibition, most hits filed as inhibitors | P. falciparum luciferase reporter growth, 96 h | 320,000 compounds, 6.9% hits; note: potency is the fitted concentration of half-maximal effect; % is set by controls: 0 for no effect and ±100 for the full control effect
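P. falciparum expressing integrated firefly luciferase grown in erythrocytes (2% hematocrit, 0.05% parasitemia final) with compounds for 96 hours at 37 C, 5% CO2. Growth inhibition read as loss of luminescence after adding luciferase detection reagent.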
Pf growth 48h – P. falciparum growth inhibition at 48 hours (one generation). P. falciparum luciferase growth in erythrocytes, 48 h. Potency, µM (series often up to 28.7 µM), without a hit: top-dose activity change, negative = inhibition, hits mostly inhibitors. 310,000 compounds, 5.9% hits; note: potency is the fitted concentration of half-maximal effect; % is set by controls: 0 for no effect and ±100 for the full control effect
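Luciferase-expressing P. falciparum in infected erythrocytes (2% hematocrit, 0.1% parasitemia final) in RPMI 1640/0.5% Albumax were exposed to compound for 48 hours at 37 C, 5% CO2; growth read as luminescence.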
* marks the source's active call; other numbers are inactive results; [ ] = another dose, or the depositor's remark. Unless noted, calls come from the whole dose curve; as a rule, active = well fitted curve in the direction sought with a large enough effect; inconclusive = small, poorly fitted or top-dose-only effect, or another doubt; inactive = no such curve, though single readings can be large; an effect the other way counts as inactive or inconclusive.

COC(=O)C(Cc1ccc(O)cc1)NC(=O)C(CC(=O)OC(C)(C)C)NC(=O)OC(C)(C)C (centres undefined) was read as Shiga inhibitor -8, FBPA Giardia inh -7%, Cycloheximide cs 5, Pf growth 96h 55% and Pf growth 48h 20%.
For CC(=O)n1cc([C@H]2C=C(C(=O)N3CCN(Cc4ccc5c(c4)OCO5)CC3)O[C@@H](OCCCCO)C2)c2ccccc21 the results were Shiga inhibitor -4, FBPA Giardia inh 2%, NS1 inh -6%, Cycloheximide cs -1, Pf growth 96h inconclusive and Pf growth 48h 0.93µM*.
O=C(O)c1ccc2nc(-c3ccco3)c(-c3ccco3)nc2c1 was read as Shiga inhibitor -17, FBPA Giardia inh 6.3µM*, NS1 inh 9%, Cycloheximide cs -3, Pf growth 96h 1% and Pf growth 48h 20%.
C=CCOC(=O)C(C(C)=O)C(NC(=O)OC)c1cccc(C)c1 (centres undefined) was read as FBPA Giardia inh 0%[12.9 µM].
`COc1ccc(NCc2ccsc2)cc1` gave Shiga inhibitor 44*, FBPA Giardia inh -5%, NS1 inh 9%, Cycloheximide cs 41*, Pf growth 96h -30% and Pf growth 48h inconclusive.
`C=CCn1c(=O)/c(=C/c2cc(OC)c(OC)c(OC)c2)s/c1=C(/C#N)c1nc2ccccc2n1C` gave Shiga inhibitor -8, FBPA Giardia inh 1%, NS1 inh 12%, Cycloheximide cs -8, Pf growth 96h 80% and Pf growth 48h 5.2µM*.
For CC(CCc1ccco1)NC(=O)Nc1cccc(F)c1 (centres undefined) the results were Shiga inhibitor 16, FBPA Giardia inh 9%, NS1 inh -8%, Cycloheximide cs 21*, Pf growth 96h inconclusive and Pf growth 48h -9%.
Screening CC(C)(C)OC(=O)CNC(=O)c1nc[nH]c1C(=O)NCc1ccc(CNC(=O)OC(C)(C)C)cc1 returned Shiga inhibitor -2, FBPA Giardia inh -17%, NS1 inh 1%, Cycloheximide cs -2, Pf growth 96h 81% and Pf growth 48h inconclusive.
`Cc1c(C)c2c(OCC(=O)NCC(O)c3ccccc3)cc3c(c2oc1=O)CCC(C)(C)O3` (centres undefined) gave Shiga inhibitor -4, FBPA Giardia inh -12%, NS1 inh 8%, Cycloheximide cs 1, Pf growth 96h 4.7µM* and Pf growth 48h inconclusive.
Screening CC(C)CN=C(NS(=O)(=O)c1ccccc1)C(Cl)(Cl)Cl returned Shiga inhibitor 13, FBPA Giardia inh 1%, NS1 inh -20%, Cycloheximide cs 16, Pf growth 96h 10µM* and Pf growth 48h 2.6µM*.
Screening COc1ccccc1-c1n[nH]c(=S)n1-c1ccccc1 returned Shiga inhibitor 14, FBPA Giardia inh -13%, NS1 inh -4%, Cycloheximide cs 20*, Pf growth 96h 13µM* and Pf growth 48h 90%.
`O=C(CSCc1c(F)cccc1Cl)NCc1ccco1` gave Shiga inhibitor 24, FBPA Giardia inh 5%, NS1 inh -4%, Cycloheximide cs 26*, Pf growth 96h 61% and Pf growth 48h inconclusive.
For O=C(/C=C/c1ccccc1)Nc1cc(C(=O)O)cc(C(=O)O)c1 the results were Shiga inhibitor -14, FBPA Giardia inh 6%, Cycloheximide cs 1, Pf growth 96h 14% and Pf growth 48h inconclusive.
Screening Cc1noc(NS(=O)(=O)c2ccc(NC(=O)CS(=O)(=O)c3ccccc3)cc2)c1C returned Shiga inhibitor -4, FBPA Giardia inh 20%, NS1 inh -14%, Cycloheximide cs -1, Pf growth 96h -19% and Pf growth 48h -3%.
O=C1C2CC=CCC2C(=O)N1c1ccc(NCCc2ccccc2)c([N+](=O)[O-])c1 (centres undefined) was read as Shiga inhibitor -4, FBPA Giardia inh -2%, NS1 inh 3%, Cycloheximide cs -1, Pf growth 96h inconclusive and Pf growth 48h 6%.
For NC(=O)C1CCN(C(=O)CCSc2ccccc2)CC1 the results were Shiga inhibitor 44*, FBPA Giardia inh 4%, NS1 inh 8%, Cycloheximide cs 20*, Pf growth 96h -23% and Pf growth 48h 179%.
Screening CCOc1ccc(NC(=O)c2ccccc2OCC(=O)c2ccccc2)cc1 returned Shiga inhibitor 52, FBPA Giardia inh -6%, NS1 inh 8%, Cycloheximide cs 48* and Pf growth 96h inconclusive.
CN(C)C(=O)c1nc2ccc(Cl)cn2c1CN1CCCC(OCc2ccccc2)C1 (centres undefined) was read as Shiga inhibitor 1, FBPA Giardia inh -2%, NS1 inh 0%, Cycloheximide cs -2, Pf growth 96h inconclusive and Pf growth 48h inconclusive.
